# PMC5540273 (PLoS ONE, 2017)
# What was measured:
# Settings in all cases: concentration: 1 μM, replicates: in singlicate; n = 1
# [1] = tested on: PLK2
# [2] = tested on: PLK3
# [3] = tested on: PLK4
# [4] = tested on: PRKCD
# [5] = tested on: PRKCE
# [6] = tested on: PRKCH
# [7] = tested on: PRKCI
# [8] = tested on: PRKCQ
# [9] = tested on: PRKD1
# [10] = tested on: PRKD2
# 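Note: KINOMEscan kinase panel screen.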
Compound,%Inh [1],%Inh [2],%Inh [3],%Inh [4],%Inh [5],%Inh [6],%Inh [7],%Inh [8],%Inh [9],%Inh [10]
COC(=O)Nc1nc2ccc(Oc3ccc(NC(=O)Nc4cc(C(F)(F)F)ccc4F)cc3)cc2n1C.Cl [GW692089],0%,30%,0%,0%,20%,0%,4%,0%,0%,10%
O=C(Nc1cccc(-c2nn3ccccc3c2-c2ccnc(Nc3cccc(C(F)(F)F)c3)n2)c1)c1c(F)cccc1F [GSK292658],0%,0%,3%,0%,0%,17%,9%,20%,0%,0%
O=C(Nc1n[nH]c2nc(-c3ccc(O)cc3)ccc12)C1CC1 [SB-710363],10%,0%,30%,37%,45%,19%,0%,16%,0%,0%
CN1CCN(Cc2cccc(-c3ccc4c(Nc5ccc(Oc6ccccc6)cc5)ccnc4c3)c2)CC1 [GW578342],0%,1%,0%,15%,6%,2%,19%,3%,0%,18%
COc1cc(Nc2nccc(N3CCC(NC(=O)c4cc5ccccc5s4)C3)n2)cc(OC)c1OC (stereo not shown) [GSK1379760],0%,14%,0%,7%,14%,5%,7%,3%,0%,23%
Cl.Cl.NCC(NC(=O)c1cc(-c2ccccc2)c(-c2ccnc3[nH]ccc23)s1)c1ccccc1 (stereo not shown) [GSK1321561],30%,0%,4%,98%,69%,86%,37%,49%,38%,8%
CN(c1ccc(NC(=O)Nc2cc(C(F)(F)F)ccc2F)cc1)c1ccnc(Nc2ccc(S(N)(=O)=O)cc2)n1 [GW809893],54%,56%,97.6%,0%,0%,0%,29%,9%,0%,10%
c1ccc(Oc2ccc(Nc3ccnc4cc(-c5ccc(CNCCN6CCOCC6)o5)ccc34)cc2)nc1 [GW567145],0%,0%,43%,0%,12%,4%,39%,4%,0%,13%
O=C(Nc1cccc(-c2nn3ccccc3c2-c2ccnc(Nc3cccc(F)c3)n2)c1)c1c(F)ccc(F)c1Cl [GSK357952],0%,2%,0%,8%,0%,31%,0%,38%,21%,0%
Nc1ncc(-c2ccc3nccc(-c4ccncc4)c3c2)cc1S(=O)(=O)N1CCOCC1 [GSK1627798],0%,0%,0%,0%,9%,18%,9%,0%,0%,3%
